# Data as given in the supplement of paper PMC9135407.
# Where a name gives a salt, the structure may show the parent alone.
# Tested on: primary human hepatic stellate cells (donor 1)
# Experiment: COL1A1 mRNA fold change vs DMSO (normalised to PSMB2); higher = more COL1A1 expression, active = hit call of the paper
# Conditions: 48 h
# Description: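 Secondary qRT-PCR screen in primary human HSCs (donor 1), 384-well plates, with compounds dispensed in quadruplicate and incubated for 48 h. Cells-to-CT lysates were used for multiplexed TaqMan qPCR of ACTA2 or COL1A1 with PSMB2 as reference. Fold changes versus DMSO come from a linear model (Ct_gene ~ Ct_PSMB2 + plate + chemical). A hit is defined as COL1A1 and ACTA2 FC <0.5 (FDR <0.05) with PSMB2 between 0.2 and 2.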
row,Structure (SMILES),COL1A1 mRNA fold change
1,"O=S(=O)(NCCNC/C=C/c1ccc(Br)cc1)c1cccc2cnccc12 [H-89, Dihydrochloride] (11.1 µM)",0.594 (inactive)
2,CCOC(=O)C1=C(COCCN)NC(C)=C(C(=O)OC)C1c1ccccc1Cl (stereo not given) (33.3333 µM),0.437 (active)
3,CCN1CCC(n2cc(CNc3cc(Cl)c4ncc(C#N)c(Nc5ccc(F)c(Cl)c5)c4c3)nn2)CC1 (33.3333 µM),0.124 (inactive)
4,Cc1nc2ccc(-n3ncc(C(=O)c4cc5ccccc5[nH]4)c3N)cc2[nH]1 (33.3333 µM),0.562 (inactive)
5,Clc1ccccc1CNCC1CCC(CNCc2ccccc2Cl)CC1 (stereo not given) (33.3333 µM),0.055 (inactive)
6,CNc1nccc(-c2cccnc2Oc2cc(C(=O)Nc3cccc(C(F)(F)F)c3)ccc2C)n1 (33.3333 µM),0.618 (inactive)
7,CC(C)c1ccc(C(=O)c2cccs2)c(SCCCCCCCCN(C)C)n1 (33.3333 µM),0.429 (inactive)
8,O=C1NCN(c2ccccc2)C12CCN(CCCC(c1ccc(F)cc1)c1ccc(F)cc1)CC2 [Fluspirilene] (14.0333 µM),0.695 (inactive)
9,Cc1cnc(-c2cnc(NCCNc3ccc(C#N)cn3)nc2-c2ccc(Cl)cc2Cl)[nH]1 (33.3333 µM),1.04 (inactive)
10,CN1CCC(NC(=O)c2cc(-c3c(O)cc(O)cc3Oc3ccc([N+](=O)[O-])cc3)on2)CC1 (33.3333 µM),1.15 (inactive)
11,CN(C)C/C=C(/c1ccc(Br)cc1)c1cccnc1 [Zimelidine dihydrochloride] (11.1 µM),2.1 (inactive)
12,"NC(N)=NC(=O)c1nc(Cl)c(N2CCCCCC2)nc1N [5-(N,N-hexamethylene)amiloride] (33.3333 µM)",0.0273 (active)
13,CC[C@]1(O)C[C@@H]2CN(CCc3c([nH]c4ccccc34)[C@@](C(=O)OC)(c3cc4c(cc3OC)N(C)[C@H]3[C@@](O)(C(=O)OC)[C@H](OC(C)=O)[C@]5(CC)C=CCN6CC[C@]43[C@@H]65)C2)C1 [Vinblastine sulfate] (33.3333 µM),0.513 (inactive)
14,Cc1ccc2c(c1)c1c3n2CCNC3CCC1 (stereo not given) [Pirlindole mesylate] (20.6667 µM),0.473 (inactive)
15,CC(C)(C)c1cc(NC(=O)Nc2ccc(-c3cn4c(n3)sc3cc(OCCN5CCOCC5)ccc34)cc2)no1 [Quizartinib  (AC220)] (11.1 µM),1.01 (inactive)
16,CCCCc1oc2ccccc2c1C(=O)c1cc(I)c(OCCN(CC)CC)c(I)c1 (33.3333 µM),0.057 (active)
17,COc1cc2nc(N3CCCN(C)CC3)nc(NC3CCN(Cc4ccccc4)CC3)c2cc1OC (3.33333 µM),0.0424 (active)
18,Cn1cc(C2=C(c3ccc(Cl)cc3Cl)C(=O)NC2=O)c2ccccc21 (33.3333 µM),2.59 (inactive)
19,CNCc1ccc(-c2[nH]c3cc(F)cc4c3c2CCNC4=O)cc1 (33.3333 µM),0.83 (inactive)
20,CCc1cc2c(cc1CC)CC(NC[C@H](O)c1ccc(O)c3[nH]c(=O)ccc13)C2 [Indacaterol Maleate] (33.3333 µM),0.0797 (active)

row,Structure (SMILES),COL1A1 mRNA fold change
1,CCN(CC)CCOc1ccc(Cc2ccccc2)cc1 [DPPE fumarate] (33.3333 µM),0.51 (inactive)
2,CCN(CC)CCNC(=O)c1c(C)[nH]c(/C=C2\C(=O)Nc3ccc(F)cc32)c1C (6.66667 µM),0.664 (inactive)
3,CN(C)CCC(c1ccc(Br)cc1)c1ccccn1 (stereo not given) [Brompheniramine maleate] (33.3333 µM),0.705 (inactive)
4,CCCSc1ccc2[nH]c(NC(=O)OC)nc2c1 [Albendazole] (33.3333 µM),0.881 (inactive)
5,CC[C@@H]1C(=O)N(C)c2cnc(Nc3ccc(C(=O)NC4CCN(C)CC4)cc3OC)nc2N1C1CCCC1 (33.3333 µM),0.0466 (inactive)
6,c1cc(OCCN2CCCCC2)cc(-c2n[nH]c3ccc(-c4nnc[nH]4)cc23)c1 (33.3333 µM),0.105 (active)
7,CN(C)CCCCC(=O)Nc1ccc(NC(=S)NC(=O)c2ccc(C(C)(C)C)cc2)cc1 [Tenovin-6] (33.3333 µM),0.00938 (inactive)
8,CCCCCCCCCCCCCCCCn1cc[n+](Cc2ccccc2)c1C (11.1 µM),0.155 (inactive)
9,CNC(=O)[C@@H](Cc1ccccc1)N(C)C(=O)[C@@H](Cc1ccc2ccccc2c1)N(C)C(=O)/C=C/CC(C)(C)N [Tabimorelin] (33.3333 µM),0.935 (inactive)
10,C[C@H]1O[C@@H](O[C@H]2[C@@H](O)C[C@H](O[C@H]3[C@@H](O)C[C@H](O[C@H]4CC[C@@]5(C)[C@H](CC[C@@H]6[C@@H]5C[C@@H](O)[C@]5(C)[C@@H](C7=CC(=O)OC7)CC[C@]65O)C4)O[C@@H]3C)O[C@@H]2C)C[C@H](O)[C@@H]1O [Digoxin] (33.3333 µM),0.0679 (active)
11,O=C1Nc2ccccc2/C1=C1/Nc2ccccc2C1=O [Indirubin] (63.5333 µM),0.897 (inactive)
12,CNCCCC1c2ccccc2C=Cc2ccccc21 [Protryptyline hydrochloride] (22.2333 µM),0.548 (inactive)
13,CN1CCC(CNc2ccc3ncc(-c4cccc(OC(F)(F)F)c4)n3n2)CC1 (6.66667 µM),0.552 (inactive)
14,Nc1ccc(C(=O)Nc2cccc(-c3nc(N4CCOCC4)c4oc5ncccc5c4n3)c2)cn1 (6.66667 µM),1.15 (inactive)
15,c1ccc2c(NCCCCCCCNc3c4c(nc5ccccc35)CCCC4)c3c(nc2c1)CCCC3 [bis(7)-Tacrine] (3.33333 µM),0.0304 (active)
16,Clc1ccc(C2(c3ccc(-c4cn[nH]c4)cc3)CCNCC2)cc1 (33.3333 µM),0.285 (active)
17,CNCCCC12CCC(c3ccccc31)c1ccccc12 [Maprotiline hydrochloride] (33.3333 µM),0.0732 (active)
18,O=C(O[C@H]1CN2CCC1CC2)N1CCc2ccccc2[C@@H]1c1ccccc1 [Solifenacin succinate] (33.3333 µM),0.375 (active)
19,C[C@@H](CN1CCC(n2c(=O)[nH]c3cc(Cl)ccc32)CC1)NC(=O)c1ccc2ccccc2c1 (33.3333 µM),0.19 (inactive)
20,CN1CCN(C2=Cc3ccccc3Oc3ccc(Cl)cc32)CC1 (33.3333 µM),0.416 (active)
